The panel holds about 83,000 compounds, 20% with a hit somewhere; the sample as a whole holds those more often.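 Testing used 96-well plates and a 48-hour single-concentration exposure. Example: -40 means 40% of the starting cells died.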 Values without a mark were called inactive. The source made the active and inactive calls. Rule for the calls: active = growth percent below 10; inactive = the rest.

This assay has as its system MDA-MB-468 breast. The experiment in a line: NCI-60 one-dose screen, 48 h (100 = growth as untreated, 0 = no growth, -100 = all killed). The note with it: 10 µM unless noted.
Regarding `COc1ccc(C2NC3=C(CCCC3)C(C#N)(C#N)C2(C#N)C#N)cc1` (centres undefined), the growth was 58%.

As for `CCOC(=O)c1cnn2c3ccccc3n(S(=O)(=O)c3ccc(OC)cc3)c12`, the growth is -12.1% (active).

Regarding `O=C1Nc2c(ccc(Cl)c2Cl)/C1=C\c1ccc(C(F)(F)F)cc1`, the growth is 92.8%.

On to `CCOC(=O)/C=C\C(=O)NC(N)=O`, for which the growth was 88.6%.

As to `CN(C)CCN(Cc1ccccc1)c1ccccc1`, the growth was 103%.

Regarding `C#CC(F)(F)[C@]1(O)CC[C@H]2[C@@H]3CCC4=CC(=O)CCC4=C3[C@@H](c3ccc(C4CC4)cc3)C[C@@]21C`, the growth was 33.8%.

As for `COc1cc2c(cc1OC)C(Sc1ccc(Cl)cc1)c1c(nc(N)c(C#N)c1N)O2` (centres undefined), the growth was -23.6% (active).

Regarding `Nc1cccc(NC(=O)C(=O)Nc2cccc(N)c2)c1`, the growth is 117%.

Consider `O=C(CSc1nnc(-c2cc3c([nH]c4ccccc43)c(-c3cccc(O)c3)n2)n1-c1ccccc1)c1ccccc1`, for which the growth was 63%.

Take `CCN(CC)CCCC(C)Nc1c2ccc(Cl)cc2nc2ccc(OC)cc12` (centres undefined): the growth is -63.3% (active).

For `CCCCCCCCCCCCCCCCN(C(C)c1ccccc1)S(=O)(=O)c1ccc(OC)c(N)c1` (centres undefined), the growth was 119%.

For the compound `Cc1ccc(Nc2cccc3ccccc23)cc1`, the growth was -11.7% (active).

On to `COc1ccc(NC(=O)C2CC3C=CC2C3)c([N+](=O)[O-])c1` (centres undefined), for which the growth is 93.1%.

Take `COc1cc2cc(Oc3ccc(NC(=O)Nc4ccc(Cl)c(Cl)c4)cc3)c(C)nc2cc1OC`: the growth was -16.7% (active).

As to `COc1cc(NC(=O)c2cc(OC)c3ccn(C)c3c2)cc2c1C[C@]1(C)CC[C@@H](O)C(C)(C)[C@H]1O2`, the growth is 69.6%.

`O=C(Cc1ccc(F)c(F)c1)Nc1cc(C2(C(F)(F)F)CC2)nn1Cc1ccccc1`: the growth was -33.1% (active).

As for `NC(=O)OCCn1cc(-c2nc(-c3c[nH]c4ncccc34)cs2)c2ccccc21`, the growth is 12.4%.

On to `COc1ccc(NC(=O)CSc2nnc(-c3ccc4nc(-c5ccc(OC)c(OC)c5)[nH]c4c3)o2)cc1OC`, for which the growth is 92.7%.

Take `COc1ccc(CCN2C(=O)C(C)(C)SC2=S)cc1OC`: the growth is 105%.

Consider `COc1ccc(CNc2ccc3nc(CCC4CCCCC4)[nH]c3c2)cc1`, for which the growth was 39.1%.

With `CC(=O)Nc1ccc2c(c1)Cc1cc(F)ccc1-2`, the growth is 101%.

Take `CC[C@H](C)[C@H]1NC(=O)[C@@H]([C@H](O)C(C)C)NC(=O)[C@@H](C)N(C)C(=O)[C@H](C)N(C)C(=O)[C@H](CC(C)C)NC(=O)[C@H](CC(C)C)N(C)C(=O)[C@H](C)N(C)C1=O`: the growth is -5.6% (active).

`O=C(C[n+]1ccnc2ccccc21)c1ccc(O)c(O)c1`: the growth was 3.88% (active).

For `CCN(CC)c1ccc(/C=N/NC(=O)c2ccc(Nc3ccnc(C(F)(F)F)c3)cc2)c(O)c1`, the growth was 8.37% (active).
